Unmarked numbers belong to inactive results.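 How the source made its calls: active = MAPPIT score above the 99th percentile of random reference set scores in the same batch; inactive = at or below it.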
Experiments:
Test in all cases: MAPPIT interaction score (arbitrary units); higher = stronger binary interaction signal, active = hit call of the paper
[1] = molecular target: Lmpt; details: MAPPIT configuration: N-N; pair source set: Curagen_low_conf
[2] = molecular target: Pen; details: MAPPIT configuration: N-N; pair source set: Finley_Y2H
[3] = molecular target: lwr; details: MAPPIT configuration: N-N; pair source set: screen_1
[4] = molecular target: Lcp1; details: MAPPIT configuration: N-N; pair source set: DPIM
[5] = molecular target: Jupiter; details: MAPPIT configuration: N-N; pair source set: DPIM
[6] = molecular target: Pfdn2; details: MAPPIT configuration: N-N; pair source set: Lit-BM-16
[7] = molecular target: MED8
[8] = molecular target: MESK2; details: MAPPIT configuration: N-N; pair source set: DPIM
[9] = molecular target: MAPk-Ak2; details: MAPPIT configuration: N-N; pair source set: Curagen_high_conf
[10] = molecular target: LTV1; details: MAPPIT configuration: N-N; pair source set: screen_1
[11] = molecular target: MED15; details: MAPPIT configuration: N-N; pair source set: Finley_Y2H
[12] = molecular target: Kaz; details: MAPPIT configuration: N-N; pair source set: Curagen_low_conf
[13] = molecular target: LRR; details: pair source set: RRS
[14] = molecular target: MagR; details: MAPPIT configuration: N-N; pair source set: Lit-BS-16
[15] = molecular target: Polr1B; details: MAPPIT configuration: N-N; pair source set: DPIM
[16] = molecular target: pav; details: MAPPIT configuration: N-N; pair source set: DPIM
[17] = molecular target: Lac; details: pair source set: Lit-BM-16
[18] = molecular target: MYPT-75D; details: pair source set: Lit-BM-16
[19] = molecular target: Mbs; details: MAPPIT configuration: N-N; pair source set: Lit-BM-16
[20] = molecular target: Nop17l; details: MAPPIT configuration: N-N; pair source set: Lit-BM-16
[21] = molecular target: Tm1; details: MAPPIT configuration: N-C; pair source set: Lit-BM-16
[22] = molecular target: Zasp66; details: pair source set: Lit-BM-16
[23] = molecular target: elm; details: MAPPIT configuration: N-N; pair source set: Lit-BS-16
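Further: HEK293T cells with Epo stimulation, STAT-responsive firefly luciferase reporter, fold induction versus unstimulated cells divided by the larger fold induction of two negative controls lacking either bait or prey.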

B1: prod (protein)
chain: MEKVEAVTVSNVDPYRRILNKVVSQLLLDKGAGQASNHSLETLTQMLQALIWEIGNSAHNYCELSGRTMPTVGDVSLALINMGISISNLDPYMRKETHVPIPLPPQQTQQRPLSLLQAGIKAPHPHYVPSYFPPMPDPHAYIRTPTHKQPVTEYEAIREKAACQKRDIEKALTKFLCKTTETNNLFPTEDNMFPLIACKPAFPPYAAALNPTDQVFDFEELEYHYLVANRTEDEPSKDDGEEGDSENEEMDGDKSKEEKPELDIKPNSNTNKAILENPNIDNPYLRAATLPKRSKNCPTPGTMPSRSLATTAPTIRTPSTLEITKTNL
[1]
  MAPPIT interaction score: 2.19
[2]
  MAPPIT interaction score: 0.326
[3]
  MAPPIT interaction score: -0.147

B2: B52 (protein)
chain: MVGSRVYVGGLPYGVRERDLERFFKGYGRTRDILIKNGYGFVEFEDYRDADDAVYELNGKELLGERVVVEPARGTARGSNRDRYDDRYGGRRGGGGGRYNEKNKNSRSSSRYGPPLRTEYRLIVENLSSRVSWQDLKDYMRQAGEVTYADAHKQRRNEGVVEFASLSDMKTAIEKLDDTELNGRRIHLVEDRRGGRSGGGGGSGRGRSRSSSSRSRSRSRRRSRSRRSSHSRSKSRSRSKSRGGRSKSKSPVKSRSRSRSRSNKSRDVSKSKSKSHSRTRSRSPKRERDSRSRSRSVSKRESRSRSRSKSIHRDSRSRPPTVSFKSSFYKFTTMPFFCSDRSASAENKSRSRSRSRSASPKNGNASPDRNNESMDD
[4]
  MAPPIT interaction score: -0.142

B3: Pfdn5 (protein)
chain: MAATPSAPAKSEMIDLTKLSPEQLIQIKQEFEQEITNVQDSLSTLHGCQAKYAGSKEALGTFQPNWENRQILVPLTSSMYVPGRVKDLNRFVIDIGTGYYIEKDLEGSKDYFKRRVEYVQEQIEKIEKIHLQKTRFYNSVMSVLEMKQAAAAKLQSQQQSQPAVTQSS
[5]
  MAPPIT interaction score: -0.0979
[6]
  MAPPIT interaction score: 5.87 (active)

B4: Trmt112 (protein)
chain: MKLSTYNFLTSVAIKGVKVGFPLKLTINKKEVVESEFNPTFVERILPKLDWSAVYGAAQVAELTEDIPAVQPENIVENELLLQKLHHLLFEIDVLEGQLECPETGRVFPISDGIPNMLLNEDEV
[7]; MAPPIT configuration: N-C, pair source set: screen_4
  MAPPIT interaction score: 0.923
[7]; MAPPIT configuration: N-N, pair source set: Finley_Y2H
  MAPPIT interaction score: 1.99

B5: SdhB (protein)
chain: MLATEARQILSRVGSLVARNQMRAISNGTAQLEQQAQPKEAQEPQIKKFEIYRWNPDNAGEKPYMQTYEVDLRECGPMVLDALIKIKNEMDPTLTFRRSCREGICGSCAMNIGGTNTLACISKIDINTSKSLKVYPLPHMYVVRDLVPDMNNFYEQYRNIQPWLQRKNEAGEKKGKAQYLQSVEDRSKLDGLYECILCACCSTSCPSYWWNAEKYLGPAVLMQAYRWIIDSRDENSAERLNKLKDPFSVYRCHTIMNCTRTCPKGLNPGRAIAEIKKLLSGLASKPAPKLETAALHK
[8]
  MAPPIT interaction score: 0.135

B6: p38b (protein)
chain: MSRKMAKFYKLDINRTEWEIPETYQNLQPVGQGAYGQVCKAVVRGTSTKVAIKKLARPFQSAVHAKRTYRELRLLKHMDHENVIGLLDVFHPGQPADSLDQFQQVYMVTHLMDADLNNIIRTQKLSDDHVQFLVYQILRGLKYIHSAGVIHRDLKPSNIAVNEDCELRILDFGLARPAESEMTGYVATRWYRAPEIMLNWMHYNQTADIWSVGCIMAELLTGRTLFPGTDHIHQLNLIMEVLGTPADEFMSRISSESARNYIRSLPVMPRRNFRDIFRGANPLAIDLLEKMLELDADKRITAEQALAHPYMEKYHDPTDEQTAALYDQSFEENELPVEKWREMVFSEVTAFKPTAAFAELLPKEQ
[9]
  MAPPIT interaction score: 1.93

B7: bys (protein)
chain: MGKPKKANVATIKNVNLEKQITEGRVAKNKNKDKVKLRAEESANIDARSSQKILAAAKLQQLELDEENFPSLVTVKKVNFSLNDGHVKEDEEVNETDLMADLDMDEDDVAAFERFQQPAQEGKRTLHLSKMIMQKIQEKEADIHTKISDEGSLKIEEIDPKVKEMYEGVRDVLKRYRSGKIPKAFKIIPKLRNWEQILFITEPHNWSAAAMFQGTRIFCSVLSQAMAQRFYNLVLLPRVRDDLCEYKKLNMHLYNALKRALFKPAAFMKGIILPLLEGGDCTLREAIIFGSVVARSSIPVLHSSACLLKICEMAYSGANSIFIRYFLDKRYALPYRVVDAAVFHFLRFENDKRELPVLWHQSLLTFAQRYKNDISSEQRDALLQLLKKKSHFKITPDVRRELQAASCRDVEMMETDNGLAGQPAKMYTDADVEYEG
[10]
  MAPPIT interaction score: 1.68

B8: grp (protein)
chain: MAATLTEAGTGPAATREFVEGWTLAQTLGEGAYGEVKLLINRQTGEAVAMKMVDLKKHPDAANSVRKEVCIQKMLQDKHILRFFGKRSQGSVEYIFLEYAAGGELFDRIEPDVGMPQHEAQRYFTQLLSGLNYLHQRGIAHRDLKPENLLLDEHDNVKISDFGMATMFRCKGKERLLDKRCGTLPYVAPEVLQKAYHAQPADLWSCGVILVTMLAGELPWDQPSTNCTEFTNWRDNDHWQLQTPWSKLDTLAISLLRKLLATSPGTRLTLEKTLDHKWCNMQFADNERSYDLVDSAAALEICSPKAKRQRLQSSAHLSNGLDDSISRNYCSQPMPTMRSDDDFNVRLGSGRSKEDGGDRQTLAQEARLSYSFSQPALLDDLLLATQMNQTQNASQNYFQRLVRRMTRFFVTTRWDDTIKRLVGTIERLGGYTCKFGDDGVVTVSTVDRNKLRLVFKAHIIEMDGKILVDCRLSKGCGLEFKRRFIKIKNALEDIVLKGPTTWPIAIATNSVP
[11]
  MAPPIT interaction score: 2.02

B9: Cpn (protein)
chain: MEPGTIPSPVSAPVAAPVTPSAVAAPVQVVSPAAVAPAPAAPIAVTPVAPPPTLASVQPATVTIPAPAPIAAASVAPVASVAPPVVAAPTPPAASPVSTPPVAVAQIPVAVSAPVAPPVAATPTPVAPIPVAAPVIATPPVAASAPTPAAVTPVVSPVIATPPVVPANTTVPVAAPVAAVPAAVPVVAPVLAPAVAPAVAPVVAETPAPPPVAEIPVATIPECVAPLIPEVSVVATKPLAAAEPVVVAPPATETPVVAPAAASPHVSVAPAVETAVVAPVSASTEPPVAAATLTTAPETPALAPVVAESQVAANTVVATPPTPAPEPETIAPPVVAETPEVASVAVAETTPPVVPPVAAESIPAPVVATTPVPATLAVTDPDVTASAVPELPPVIAPSPVPSAVAETPVDLAPPVLPPVAAEPVPAVVAEETPETPAPASAPVTIAALDIPEVAPVIAAPSDAPAEAPSAAAPIVSTPPTTASVPETTAPPAAVPTEPIDVSVLSEAAIETPVAPPVEVTTEVAVADVAPPEAAADLIIEPVEPPAPIPDLLEQTTSVPAVEAAESTSSPIPETSLPPPNEAVASPEVAVAPITAPEPIPEPEPSLATPTEPIPVEAPVVIQEAVDAVEVPVTETSTSIPETTVEYPVAEKVLDPAITEAPVTTQEPDVANINDGAPATEITTPAVEIVTAAAEVSDTAIPLIDPPVPQEIAVAEIPETETKPAEVIVEQSTIPIEAPVPEVSKYAEPVISEAPAAEVPITAGDNPDNTSVGISEVVPTIAEKAVEEVPTSEIPEQSSSPSDSVPVAKITPLLRDLQTTDVSLLAIAATLDAIGEKLKDQKARNQQVMDRLCEIEKILGPPKSN
[12]
  MAPPIT interaction score: 0.293

B10: CG33108 (protein)
chain: MSNISSVAPPPPPPPMIVTPSTPATTKERPVGDNITTDECTWACEYPEVQKGCYLSRVCQYTPPKHCQYYSVNSIVQVGPTCGLVALSMLLGGSPTADDLLKDAIDQEYTLNGELFSAQYLFELTRKHMPGPAACQLHVGPLDCKKVKELLKAGGCLLVPYDADVNHAPCVKNGHRAHWALIVGYLVDTQDRFYVLARHGKSRNLAVWPLDTLSQSNENLKEFAQPKGYPDDEFLLPPGGIGGSLGLNERCILVNGLPKQVIHVRWS
[13]; MAPPIT configuration: N-C
  MAPPIT interaction score: 1.24
[13]; MAPPIT configuration: N-N
  MAPPIT interaction score: -0.128

B11: Hakai (protein)
chain: MDTEEVKRGRGRGRGTRARGRGRGRGRGRGKKIDDSSIADAAALAASSCAALEDSPGRLDASEDSVMQELDKDGELETPGALEEPLPHGALGAVAASGNMTPATQQPQVLQQVPPPVMSQTTISLSLARAVDMEADISQLEAPTFTTLSRGPPEPMLRLKWNHKVSLIGEKVLNPMIHCCDQCDKPILVYGRMIPCKHVFCLKCARAEPIKSCPRCTDKVLRVEQSGLGTVFMCTHGGSRYGSSGCRRTYLSQRDLQAHINHRHVAPQPPPLQPQPQLSAMAEQPKMTDLGGVGLGLELHKQRKLSESSVPISVSASIASRPVLSRLPLTGGVGNIGSIGSIPPPGSAAAAQNAIHGGHSTLTLANLTRINNANAQECHQGKASLHHTLKKGTPHQSESVADASYYSSVLASFGSAAGNPGSGPPGGGATAAAQPANPSGSHSAVGPGALIGGSTDAPTGGSSGNWQQSQYYR
[14]
  MAPPIT interaction score: 2.01
[15]
  MAPPIT interaction score: 0.0868
[16]
  MAPPIT interaction score: 0.0448

B12: Lac (protein)
chain: MWRPSISNCVWSTLLLAIFVQQTLAQRTPTISYITQEQIKDIGGTVEFDCSVQYAKEYNVLFLKTDSDPVFLSTGSTLVIKDSRFSLRYDPNSSTYKLQIKDIQETDAGTYTCQVVISTVHKVSAEVKLSVRRPPVISDNSTQSVVASEGSEVQMECYASGYPTPTITWRRENNAILPTDSATYVGNTLRIKSVKKEDRGTYYCVADNGVSKGDRRNINVEVEFAPVITVPRPRLGQALQYDMDLECHIEAYPPPAIVWTKDDIQLANNQHYSISHFATADEYTDSTLRVITVEKRQYGDYVCKATNRFGEAEARVNLFETIIPVCPPACGQAYIAGAEDVSATSFALVGILAALLFAR
[17]; MAPPIT configuration: N-C
  MAPPIT interaction score: -0.593
[17]; MAPPIT configuration: N-N
  MAPPIT interaction score: -0.017

B13: flw (protein)
chain: MGDFDLNVDSLIQRLLEMRSCRTGKQVQMTEAEVRGLCLKSREIFLQQPILLELEAPLIICGDIHGQYTDLLRLFEYGGFPPAANYLFLGDYVDRGKQSLETICLLLAYKIKYPENFFLLRGNHECASINRIYGFYDECKRRYNVKLWKTFTDCFNCLPVAAIIDEKIFCCHGGLSPDLQGMEQIRRLMRPTDVPDTGLLCDLLWSDPDKDVQGWGENDRGVSFTFGVDVVSKFLNRHELDLICRAHQVVEDGYEFFARRQLVTLFSAPNYCGEFDNAGGMMTVDDTLMCSFQILKPSEKKAKYLYSGMNSSRPTTPQRSAPMLATNKKK
[18]; MAPPIT configuration: N-C
  MAPPIT interaction score: 0.517
[18]; MAPPIT configuration: N-N
  MAPPIT interaction score: -0.255
[19]
  MAPPIT interaction score: -0.0767
[20]
  MAPPIT interaction score: -0.464
[21]
  MAPPIT interaction score: 1.19
[22]; MAPPIT configuration: N-C
  MAPPIT interaction score: 0.478
[22]; MAPPIT configuration: N-N
  MAPPIT interaction score: 0.558
[23]
  MAPPIT interaction score: -0.48
